Measured values taken from PubChem BioAssay AID1159580 (chemical genetic matrix, 2015).
Among all 5,500 compounds or so, about 2,000 (36%) were called active. About 18% were inconclusive and are not listed. Rule as the data show it: active = normalized growth mostly below about 0.91 (no sharp cut-off); inconclusive = no clear call, values can overlap the other calls; inactive = mostly above about 0.92. This is one part of the list.

Assay: chemical genetic growth profiling, strain panel (AID 1159580);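 also: tested at 20 µM; growth read once vehicle control cultures reached saturation at 30 °C; 1 = growth at the plate median or of vehicle wells; lower values mean less growth of the strain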
Conditions: S. cerevisiae deletion strains, growth OD

Measured: normalized growth

CC(=O)Oc1cc2c(c(C)c1OC(C)=O)CC1OC13C2(C)CCC1(C)C2CC(C)(C(=O)O)CCC2(C)CCC13C (configuration not stated)
inactive: locus YAL021C, strain ccr4, hits give low values 0.988 | locus YAL026C, strain drs2, hits give low values 1.04 | locus YAL030W, strain snc1, hits give low values 1.01 | locus YBL061C, strain skt5, hits give low values 1.04 | locus YBR009C, strain hhf1, hits give low values 1 | locus YBR021W, strain FUR4, hits give low values 0.99 | locus YBR023C, strain chs3, hits give low values 1.01 | locus YBR171W, strain sec66, hits give low values 1.02 | locus YBR229C, strain ROT2, hits give low values 1.01 | locus YBR231C, strain swc5, hits give low values 1.04 | locus YBR279W, strain paf1, hits give low values 1.02 | locus YCL011C, strain gbp2, hits give low values 1.01 | locus YCL016C, strain dcc1, hits give low values 1 | locus YCL029C, strain bik1, hits give low values 1.03 | locus YCL069W, strain vba3, hits give low values 1.03 | locus YCR088W, strain abp1, hits give low values 1.01 | locus YDL005C, strain med2, hits give low values 1.02 | locus YDL035C, strain GPR1, hits give low values 0.993 | locus YDL040C, strain nat1, hits give low values 1.02 | locus YDL074C, strain BRE1, hits give low values 1.02 | locus YDL101C, strain DUN1, hits give low values 1.01 | locus YDL185W, strain tfp1, hits give low values 1.04 | locus YDL192W, strain arf1, hits give low values 1.02 | locus YDR001C, strain nth1, hits give low values 1.01 | locus YDR069C, strain doa4, hits give low values 1.01 | locus YDR101C, strain arx1, hits give low values 1.03 | locus YDR137W, strain rgp1, hits give low values 1.02 | locus YDR159W, strain sac3, hits give low values 1.05 | locus YDR162C, strain NBP2, hits give low values 1 | locus YDR195W, strain ref2 1.02 | locus YDR297W, strain sur2, hits give low values 1.02 | locus YDR318W, strain mcm21, hits give low values 1.02 | locus YDR334W, strain swr1, hits give low values 1.01 | locus YDR335W, strain msn5, hits give low values 1.02 | locus YDR388W, hits give low values 1.02 | locus YDR392W, strain spt3, hits give low values 0.919 | locus YDR502C, strain sam2, hits give low values 1.01 | locus YEL003W, strain gim4, hits give low values 1.01 | locus YEL037C, strain rad23, hits give low values 1.01 | locus YEL061C, strain CIN8 (second series), hits give low values 1.02 | locus YEL061C, strain CIN8, hits give low values 1.01 | locus YER015W, strain faa2, hits give low values 1.02 | locus YER016W, strain bim1, hits give low values 1.02 | locus YER110C, hits give low values 1.03 | locus YER111C, strain swi4, hits give low values 1 | locus YER155C, strain BEM2 (second series), hits give low values 1.01 | locus YER155C, strain BEM2, hits give low values 0.99 | locus YER167W, strain BCK2, hits give low values 1.01 | locus YFR010W, strain ubp6, hits give low values 1.03 | locus YGL078C, strain dbp3, hits give low values 0.99 | locus YGL086W, strain mad1, hits give low values 1.02 | locus YGL167C, strain pmr1, hits give low values 1 | locus YGL173C, strain kem1, hits give low values 1.02 | locus YGL227W, strain vid30, hits give low values 1.02 | locus YGL240W, strain doc1, hits give low values 1.02 | locus YGL248W, strain PDE1, hits give low values 0.999 | locus YGL253W, strain hxk2, hits give low values 1.03 | locus YGR135W, strain pre9, hits give low values 1.03 | locus YGR252W, strain gcn5, hits give low values 0.989 | locus YHR013C, strain ard1, hits give low values 1.01 | locus YHR027C, strain rpn1, hits give low values 1.01 | locus YHR030C, strain SLT2, hits give low values 1.02 | locus YHR079C, strain IRE1 (second series), hits give low values 1.04 | locus YHR094C, strain hxt1, hits give low values 1.04 | locus YHR129C, strain ARP1, hits give low values 1.01 | locus YHR142W, strain chs7, hits give low values 1.01 | locus YHR200W, strain rpn10, hits give low values 1.04 | locus YIL066C, strain RNR3, hits give low values 0.998 | locus YIL073C, strain SPO22, hits give low values 1.02 | locus YIL125W, strain kgd1, hits give low values 1.01 | locus YIR030C, strain dcg1, hits give low values 1.04 | locus YJL092W, strain hpr5, hits give low values 1.02 | locus YJL095W, strain BCK1 (second series), hits give low values 1.03 | locus YJL095W, strain BCK1, hits give low values 0.998 | locus YJL115W, strain asf1, hits give low values 1.01 | locus YJL129C, strain trk1, hits give low values 1.02 | locus YJL134W, strain LCB3, hits give low values 1.01 | locus YJL154C, strain vps35, hits give low values 1.01 | locus YJL164C, strain tpk1, hits give low values 0.989 | locus YJL166W, strain qcr8, hits give low values 1.01 | locus YJL168C, strain set2, hits give low values 1.03 | locus YJL187C, strain SWE1 (second series), hits give low values 0.992 | locus YJR043C, strain POL32, hits give low values 1 | locus YKL009W, strain mrt4, hits give low values 0.927 | locus YKL068W, hits give low values 1.03 | locus YKL085W, strain MDH1 (second series), hits give low values 1 | locus YKL085W, strain MDH1, hits give low values 1 | locus YKL160W, strain elf1, hits give low values 1 | locus YKL190W, strain CNB1, hits give low values 1 | locus YKR001C, strain vps1, hits give low values 0.993 | locus YKR026C, strain gcn3, hits give low values 1.02 | locus YKR091W, strain srl3, hits give low values 1.01 | locus YLL001W, strain dnm1, hits give low values 1.03 | locus YLL026W, hits give low values 1.01 | locus YLL041C, strain sdh2, hits give low values 1.01 | locus YLR027C, strain aat2, hits give low values 1.01 | locus YLR039C, strain RIC1, hits give low values 0.893 | locus YLR058C, strain SHM2, hits give low values 1 | locus YLR102C, strain apc9, hits give low values 1.03 | locus YLR221C, strain rsa3, hits give low values 1.03 | locus YLR258W, strain gsy2, hits give low values 1.02 | locus YLR262C, strain YPT6 (second series), hits give low values 1.02 | locus YLR262C, strain YPT6, hits give low values 0.853 | locus YLR268W, strain sec22, hits give low values 1.04 | locus YLR320W, strain mms22, hits give low values 1.03 | locus YLR330W, strain CHS5, hits give low values 1.01 | locus YLR342W, strain FKS1 (second series), hits give low values 1 | locus YLR342W, strain FKS1, hits give low values 1.02 | locus YLR357W, strain rsc2, hits give low values 1.01 | locus YLR370C, strain arc18, hits give low values 1.01 | locus YLR371W, strain rom2, hits give low values 1.05 | locus YLR384C, strain iki3, hits give low values 1 | locus YLR418C, strain cdc73, hits give low values 1 | locus YML016C, strain PPZ1, hits give low values 1.01 | locus YML032C, strain rad52, hits give low values 1.03 | locus YML120C, strain ndi1, hits give low values 1.02 | locus YML124C, strain tub3, hits give low values 1.02 | locus YMR058W, strain fet3, hits give low values 1.03 | locus YMR078C, strain ctf18, hits give low values 1.04 | locus YMR125W, strain sto1, hits give low values 0.985 | locus YMR129W, hits give low values 1.01 | locus YMR205C, strain PFK2, hits give low values 0.988 | locus YMR223W, strain ubp8, hits give low values 1.05 | locus YMR231W, strain pep5, hits give low values 1.01 | locus YMR263W, strain SAP30, hits give low values 1.01 | locus YMR307W, strain GAS1, hits give low values 0.949 | locus YNL067W, strain RPL9B, hits give low values 1 | locus YNL071W, strain lat1, hits give low values 1.01 | locus YNL153C, strain GIM3, hits give low values 1 | locus YNL209W, strain ssb2, hits give low values 0.994 | locus YNL233W, strain BNI4, hits give low values 1.02 | locus YNL248C, strain rpa49, hits give low values 1.06 | locus YNL250W, strain rad50, hits give low values 1.02 | locus YNL271C, strain bni1, hits give low values 1.03 | locus YNL298W, strain CLA4, hits give low values 0.994 | locus YNL307C, strain MCK1, hits give low values 1.03 | locus YNL322C, strain KRE1 (second series), hits give low values 0.994 | locus YNR049C, strain mso1, hits give low values 1.04 | locus YNR052C, strain pop2, hits give low values 1.01 | locus YOL006C, strain TOP1, hits give low values 0.964 | locus YOL012C, strain htz1 1.11 | locus YOL147C, strain pex11, hits give low values 1.04 | locus YOR001W, strain rrp6, hits give low values 1.02 | locus YOR061W, strain CKA2, hits give low values 1.02 | locus YOR069W, strain VPS5, hits give low values 1.01 | locus YOR070C, strain gyp1, hits give low values 1.04 | locus YOR080W, strain dia2, hits give low values 1.02 | locus YOR083W, strain WHI5, hits give low values 1.01 | locus YOR106W, strain vam3, hits give low values 1.01 | locus YOR136W, strain idh2, hits give low values 1.02 | locus YOR144C, strain elg1, hits give low values 1.03 | locus YOR184W, strain ser1, hits give low values 0.994 | locus YOR265W, strain rbl2, hits give low values 1.01 | locus YOR270C, strain vph1, hits give low values 1.05 | locus YOR290C, strain snf2, hits give low values 0.994 | locus YOR316C, strain cot1, hits give low values 1.03 | locus YPL051W, strain arl3, hits give low values 1.02 | locus YPL055C, strain LGE1, hits give low values 1.01 | locus YPL078C, strain atp4, hits give low values 0.99 | locus YPL106C, strain sse1, hits give low values 1.03 | locus YPL240C, strain hsp82, hits give low values 1.01 | locus YPL241C, strain CIN2, hits give low values 1 | locus YPR119W, strain clb2, hits give low values 1.02 | locus YPR141C, strain kar3, hits give low values 1.02 | locus YPR163C, strain tif3, hits give low values 1.04 | locus YPR167C, strain met16, hits give low values 1.02 | strain wtn01, hits give low values 1.01
